# About 83,000 compounds went through this panel and 20% of them were active in at least one assay; those are over-represented in the sample as a whole.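 Cell lines were cultured in 96-well plates, exposed to a single compound concentration, and assessed for percent growth 48 hours later.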 Unmarked numbers belong to inactive results. Active and inactive are the calls of the source.
# Test system: PC-3 prostate
# Experiment: NCI-60 one-dose screen, 48 h (100 = growth as untreated, 0 = no growth, -100 = all killed)
# Details: 10 µM unless noted
# Protocol: Growth inhibition of the PC-3 human tumor cell line is measured as a screen for anti-cancer activity. Cells are grown in 96 well plates and exposed to the test compound for 48 hours. Compounds are tested at a single concentration, which is 10^-5 M for most compounds. The reported endpoint is percent growth (GI% or GIPRCNT), where numbers from 0 - 100% represent growth inhibition, and numbers from -100% - 0 represent cell death. For example, a value of 40 represents 60% growth inhibition. A value of 0 means no net growth occurred over the course of the experiment. A value of -40 indicates 40% of cells at the beginning of the experiment died by the end of the experiment. A value of -100 means all cells are dead at the end of the experiment.
# NCI-60 Human Tumor Cell Lines Screen was performed using the standard one-dose NCI protocol, which is described in more detail at https://dtp.cancer.gov/discovery_development/nci-60/default.htm.
# Compounds with GIPRCNT values below 10 were considered active. Activity score was based on GIPRCNT using the following formula: […]
# Score is 0 for GIPRCNT values of 100 or above, 50 for GIPRCNT values of 0, and 100 for GIPRCNT values of -100.
row,SMILES,growth
1,COc1ccc(-c2cnnc3c(-c4cccc(C(F)(F)F)c4)cnn23)cc1,63.2%
2,N/C(=N\N=C\c1cc2ccccc2[nH]1)N/N=C/c1cc2ccccc2[nH]1,89.3%
3,COc1cc(/C=C/C(=O)c2ccc(Nc3ncnc4ccccc34)cc2)cc(OC)c1,43.9%
4,C#CC(=O)Nc1cccc(Nc2nc3c(c(NCc4ccccc4)n2)CCCC3)c1,-66.2% (active)
5,Cn1c2c(Cl)c(Cl)ccc2c2cc(N)[nH]c(=O)c21,64.6%
6,N#CC1=C(N)Oc2c(ccc3ccccc23)C1c1ccc([N+](=O)[O-])cc1 (stereo not given),65.4%
7,CCNC(=S)NNC(=O)c1cc2ccc1CCc1ccc(cc1)CC2,91.1%
8,Cc1ccc(C(=O)Nc2ccccc2C(=O)N/N=C(\c2ccccc2)c2ccccn2)cc1,33.1%
9,O=C(Cc1ccc(/C=C/C(=O)c2ncc[nH]2)cc1)Nc1ccc(C(F)(F)F)cc1,36.6%
10,Fc1ccc(C2CC(c3cccc(Nc4ccncc4)c3)=NN2c2ccc(Cl)cc2)cc1 (stereo not given),49.4%
11,Cn1c(COC(=O)N2CCCCC2)nc2c(N3CCOCC3)nc(-c3ccccc3)nc21,-57.5% (active)
12,COc1ccc(/C=N/C2=C(C#N)C(c3ccccc3[N+](=O)[O-])c3ccc4ccccc4c3O2)cc1 (stereo not given),71.7%
13,O=C(/C=C/c1ccc[nH]1)c1ccc(-n2ccc(C(F)(F)F)n2)cc1,8.84% (active)
14,COc1cc2nc(-c3ccc(C(F)(F)F)cc3)cc(OCCN3CCC(O)CC3)c2cc1OC,71.8%
15,CC1(C)CC[C@]2(C(=O)NCC#CCN3CCOCC3)CC[C@]3(C)C(=CC[C@@H]4[C@@]5(C)Cc6c([nH]c7ccccc67)C(C)(C)[C@@H]5CC[C@]43C)[C@@H]2C1,58.6%
16,COc1ccc(C(=O)/C=C/c2ccc(OCc3ccccc3)c(OC)c2)cc1OC,46%
17,CNC(=O)NCC1OC(n2cnc3c(NC(=O)Nc4ccccc4)ncnc32)C(O[Si](C)(C)C(C)(C)C)C1O[Si](C)(C)C(C)(C)C (stereo not given),7.78% (active)
18,CCCCCOc1ccc(/C=N/Nc2cc(C)nc3ccc(Br)cc23)cc1,27.3%
19,COc1cc2ncnc(Nc3ccc(C(=O)/C=C/c4ccc(C(F)(F)F)cc4F)cc3)c2cc1OC,83%
20,CCCCCCCCCCCCCCCC(=O)OC[C@@]1(O)C[C@@]23CC[C@@H]4C(C)(C)[C@H](O)CC[C@@]4(C)[C@@H]2CC[C@H]1C3,100%

row,SMILES,growth
1,C/C(=C(/c1ccccc1)c1ccc(OCC(O)CN2CCOCC2)cc1)c1ccccc1 (stereo not given),71.8%
2,CC(C)(C#N)N1CCN(c2ccccc2Cl)CC1,102%
3,Cn1c(COC(=O)NCCc2ccccn2)nc2c(N3CCOCC3)nc(Cl)nc21,18.4%
4,COc1ccc(-n2cc(-c3cc(OC)c(OC)c(OC)c3)n(C(C)=O)c2=O)cc1,94%
5,O=C(CN1CCOCC1)Nc1ccc2ncnc(Nc3ccc(Oc4cccc(C(F)(F)F)c4)c(Cl)c3)c2c1,44.5%
6,Cc1ccc(C(c2c(O)c3cc(Br)ccc3[nH]c2=O)c2c(O)c3cc(Br)ccc3[nH]c2=O)cc1,75.5%
7,CCC1(CC)NC(=O)c2c(c3ccc(Cl)c(Cl)c3n2C)C1C#N (stereo not given),90.5%
8,Clc1ccc(C2CC(c3cccc(Nc4ccncc4)c3)=NN2c2ccccc2)cc1 (stereo not given),36%
9,O=C(CSc1nc2sc3c(c2c(=O)n1Cc1ccccc1)CCCC3)N1CCN(c2ccccc2)CC1,83.2%
10,COc1ccc(NS(=O)(=O)c2ccc(C)cc2)c([N+](=O)[O-])c1,97.5%
11,COc1cccc(CCC(=O)c2cc3c(N)c(C(=O)Nc4cccc(Cl)c4C)sc3nc2C)c1,18.8%
12,Cc1nc2sc(C(=O)Nc3ccccc3)c(N)c2cc1C(=O)c1ccc(C(F)(F)F)cc1,102%
13,CS(=O)(=O)Nc1cc(-c2ccc3ncnc(Nc4ccc5[nH]ncc5c4)c3c2)cnc1Cl,76.8%
14,COc1ccc(/C=C\c2nc3ccccc3s2)cc1OP(=O)(O)O,43.5%
15,COc1ccc2nc(N=Nc3c(O)ccc4ccccc34)sc2c1,49.1%
16,O=C(N/N=C/c1cccc(O)c1)c1ccccc1Nc1cccc(C(F)(F)F)c1,81.9%
17,Cc1ccc2[nH]c(=O)cc(-n3nncc3COc3ccc(C=O)cc3)c2c1,97.8%
18,Cc1cccc(Oc2ccc(Nc3ncnc4ccc(NC(=O)CN(C)C)cc34)cc2Cl)c1,40.7%
19,O=C(CCN1CCCC1)Nc1ccc2c(Nc3ccccc3)c3ccccc3nc2c1,19.9%
20,Cc1[nH]c(C(=O)Nc2ccccc2OCc2cccc(C(=O)NCCN)c2)c(Cl)c1Cl,79.7%

# Reference: PubChem BioAssay (NCI)
